Activity calls are given as the source filed them. How the source made its calls: active means hit-call score of the fitted dose curve at least 0.9, where 1 is the maximum; inactive means score below 0.9.
Assays:
[1] = read-out: Interleukin-1 alpha (IL1a), IL1A (gene 3552); experiment: BSK_KF3CT_IL1a: BioMAP Diversity Plus: KF3CT Assay for Interleukin-1 alpha (IL1a) Biomarker Activity (AID 2283070); details: primary human keratinocytes with fibroblasts; actives raise or lower the signal
Outline: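 Readout is IL-1a level by ELISA, compared bidirectionally with DMSO as baseline. Cells: human keratinocytes co-cultured with foreskin fibroblasts, harvested 24 h post-dose.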

[2] = read-out: TIMP metallopeptidase inhibitor 2 (TIMP2), TIMP2 (gene 7077); experiment: BSK_KF3CT_TIMP2: BioMAP Diversity Plus: KF3CT Assay for TIMP metallopeptidase inhibitor 2 (TIMP2) Biomarker Activity (AID 2283071); details: primary human keratinocytes with fibroblasts; actives raise or lower the signal
Outline: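 TIMP-2 measured by ELISA at 24 h in human keratinocyte/fibroblast primary co-cultures exposed to chemicals. Both increases and decreases were fitted against DMSO. Parallel cultures were stained with SRB for total protein as an overt-cytotoxicity check.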

[3] = read-out: Transforming growth factor beta 1 (TGFb1), TGFB1 (gene 7040); experiment: BSK_KF3CT_TGFb1: BioMAP Diversity Plus: KF3CT Assay for Transforming growth factor beta 1 (TGFb1) Biomarker Activity (AID 2283072); details: primary human keratinocytes with fibroblasts; actives raise or lower the signal
Outline: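 ELISA quantifies TGF-b1 at 24 h post-dose in a primary human skin co-culture of keratinocytes and fibroblasts, with gain or loss judged against DMSO. Parallel SRB total-protein staining flags overt cytotoxicity.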

[4] = read-out: C-C motif chemokine 2 (Homo sapiens) (UniProt P13500); experiment: BSK_KF3CT_MCP1: BioMAP Diversity Plus: KF3CT Assay for Monocyte Chemoattractant Protein 1 (MCP1/CCL2) Biomarker Activity (AID 2283073); details: primary human keratinocytes with fibroblasts; actives raise or lower the signal
Outline: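 Human keratinocyte–foreskin fibroblast co-culture; MCP-1 measured by ELISA 24 h after dosing. Bidirectional fit vs DMSO; cytotoxicity tracked by SRB total protein in parallel cultures.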

[5] = read-out: Matrix Metallopeptidase 9 (MMP9), MMP9 (gene 4318); experiment: BSK_KF3CT_MMP9: BioMAP Diversity Plus: KF3CT Assay for Matrix Metallopeptidase 9 (MMP9) Biomarker Activity (AID 2283074); details: primary human keratinocytes with fibroblasts; actives raise or lower the signal;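 on AC50: MMP9 protein level quantified by ELISA in the co-culture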
Outline: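 Values come from bidirectional fitting relative to DMSO of MMP-9 levels, which were measured by ELISA. Measurements were taken 24 h after chemical dosing of a keratinocyte and foreskin fibroblast co-culture.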

[6] = read-out: urokinase plasminogen activator (uPA), PLAU (gene 5328); experiment: BSK_KF3CT_uPA: BioMAP Diversity Plus: KF3CT Assay for urokinase plasminogen activator (uPA) Biomarker Activity (AID 2283075); details: primary human keratinocytes with fibroblasts; actives raise or lower the signal
Outline: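 Values derive from bidirectional fitting against DMSO controls. Keratinocyte/foreskin fibroblast co-cultures received chemical; 24 h later uPA was detected by ELISA, with SRB total-protein staining in parallel wells for overt cytotoxicity.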

CD40, CD40 (gene 958) [7] = experiment: BSK_LPS_CD40: BioMAP Diversity Plus: LPS Assay for CD40 Biomarker Activity (AID 2283076); details: primary human HUVEC with PBMC; actives raise or lower the signal
Outline: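 HUVEC plus PBMC co-culture stimulated with LPS; CD40 quantified by ELISA 24 h after compound dosing. Fitting was bidirectional relative to DMSO. SRB staining of parallel cultures flagged overt cytotoxicity.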

[8] = read-out: E-selectin (Homo sapiens) (UniProt P16581); experiment: BSK_LPS_Eselectin: BioMAP Diversity Plus: LPS Assay for Eselectin Biomarker Activity (AID 2283077); details: primary human HUVEC with PBMC; actives raise or lower the signal
Outline: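 Human umbilical vein endothelial cells co-cultured with PBMC under LPS stimulation; cell-surface E-selectin measured by ELISA 24 h after dosing. Change in either direction versus DMSO, with SRB total-protein staining in parallel cultures for cytotoxicity.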

[9] = read-out: Interleukin-8 (IL8), CXCL8 (gene 3576); experiment: BSK_LPS_IL8: BioMAP Diversity Plus: LPS Assay for Interleukin-8 (IL8) Biomarker Activity (AID 2283078); details: primary human HUVEC with PBMC; actives raise or lower the signal
Outline: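 Human umbilical vein endothelial cells co-cultured with PBMC, LPS-stimulated, exposed to compound for 24 h. IL-8 quantified by ELISA; fitted in both directions against DMSO, with SRB total-protein staining of parallel cultures for cytotoxicity.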

[10] = BSK_LPS_SRB: Viability Assessment in the BioMAP Diversity Plus: LPS Assay (AID 2283079); details: primary human HUVEC with PBMC;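 further: total protein by sulforhodamine B absorbance as a cytotoxicity measure; measured one day after compound addition; fitted in both directions against DMSO so loss or gain of signal counts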
Outline: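 Co-culture of human umbilical vein endothelial cells and PBMC, read 24 h after dosing. Total protein by 0.1% SRB staining after 10% TCA fixation, absorbance at 560 nm; bidirectional fit against DMSO.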

[11] = read-out: Interleukin-1 alpha (IL1a), IL1A (gene 3552); experiment: BSK_LPS_IL1a: BioMAP Diversity Plus: LPS Assay for Interleukin-1 alpha (IL1a) Biomarker Activity (AID 2283080); details: primary human HUVEC with PBMC; actives raise or lower the signal
Outline: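 Human umbilical vein endothelial cells co-cultured with PBMC and stimulated with LPS; IL-1a measured by ELISA 24 h after dosing. Bidirectional fitting against DMSO; cytotoxicity checked by SRB staining in parallel cultures.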

[12] = read-out: Monocyte Chemoattractant Protein-1 (MCP1), CCL2 (gene 6347); experiment: BSK_LPS_MCP1: BioMAP Diversity Plus: LPS Assay for Monocyte Chemoattractant Protein-1 (MCP1) Biomarker Activity (AID 2283081); details: primary human HUVEC with PBMC; actives raise or lower the signal;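 on AC50: secreted MCP-1 protein quantified by ELISA in culture supernatant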
Outline: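 Human umbilical vein endothelial cells co-cultured with PBMC, LPS-stimulated; secreted MCP-1 measured by ELISA 24 h after compound addition. Bidirectional curve fitting against DMSO baseline; SRB total-protein staining in parallel cultures for cytotoxicity.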

[13] = BSK_LPS_PGE2: BioMAP Diversity Plus: LPS Assay for Prostaglandin E2 (PGE2) Biomarker Activity (AID 2283082); details: primary human HUVEC with PBMC; actives raise or lower the signal;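 on AC50: secreted prostaglandin E2 measured by ELISA in LPS-stimulated co-culture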
Outline: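 PGE2 release measured by ELISA in an LPS-activated co-culture of human umbilical vein endothelial cells and peripheral blood mononuclear cells, read at 24 h post-dosing. DMSO served as baseline for bidirectional curve fitting.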

[14] = read-out: Macrophage colony-stimulating factor (MCSF), CSF1 (gene 1435); experiment: BSK_LPS_MCSF: BioMAP Diversity Plus: LPS Assay for Macrophage colony-stimulating factor (MCSF) Biomarker Activity (AID 2283083); details: primary human HUVEC with PBMC; actives raise or lower the signal
Outline: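 HUVEC–PBMC co-culture, M-CSF measured by ELISA 24 h after chemical dosing. Fitted in both directions relative to DMSO as negative control; overt cytotoxicity assessed by SRB total-protein staining in parallel cultures.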

[15] = read-out: Tissue Factor, F3 (gene 2152); experiment: BSK_LPS_TissueFactor: BioMAP Diversity Plus: LPS Assay for Tissue Factor Biomarker Activity (AID 2283084); details: primary human HUVEC with PBMC; actives raise or lower the signal
Outline: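 Human umbilical vein endothelial cells co-cultured with PBMC were dosed with compound. Cell-surface CD142 was measured by ELISA 24 h later. Activity was fitted bidirectionally against DMSO, with SRB total-protein staining in parallel cultures for cytotoxicity.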

[16] = read-out: Tumor necrosis factor (Homo sapiens) (UniProt P01375); experiment: BSK_LPS_TNFa: BioMAP Diversity Plus: LPS Assay for Tumour Necrosis Factor alpha (TNFa) Biomarker Activity (AID 2283085); details: primary human HUVEC with PBMC; actives raise or lower the signal;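 on AC50: TNFa protein level quantified by ELISA in the co-culture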
Outline: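 TNFa was quantified by ELISA in LPS-activated co-cultures of human endothelial cells and PBMC, 24 h post-dosing. Both increases and decreases versus DMSO were fitted.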

[17] = read-out: Vascular cell adhesion molecule 1 (VCAM1), VCAM1 (gene 7412); experiment: BSK_LPS_VCAM1: BioMAP Diversity Plus: LPS Assay for Vascular cell adhesion molecule 1 (VCAM1) Biomarker Activity (AID 2283086); details: primary human HUVEC with PBMC; actives raise or lower the signal
Outline: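 VCAM-1 quantified by ELISA in an LPS-activated co-culture of human endothelial cells and peripheral blood mononuclear cells, read 24 h post-treatment. Fitted in both directions versus DMSO; parallel SRB staining flags overt cytotoxicity.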

CD38, CD38 (gene 952) = experiment: BSK_SAg_CD38: BioMAP Diversity Plus: SAg Assay for CD38 Biomarker Activity (AID 2283087); details: primary human HUVEC with PBMC; actives raise or lower the signal
Outline: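 CD38 quantified by ELISA (fluorescence) in a superantigen-activated endothelial cell–PBMC co-culture at 24 h post-dose. Activity fitted in both directions relative to DMSO; parallel SRB and Alamar Blue cytotoxicity read-outs.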

CD40, CD40 (gene 958) [18] = experiment: BSK_SAg_CD40: BioMAP Diversity Plus: SAg Assay for CD40 Biomarker Activity (AID 2283088); details: primary human HUVEC with PBMC; actives raise or lower the signal
Outline: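 HUVEC plus PBMC co-culture, superantigen-activated, with CD40 read by ELISA 24 h after dosing. Curves fitted in both directions against DMSO. Overt cytotoxicity checked by parallel SRB total-protein staining.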

CD69, CD69 (gene 969) = experiment: BSK_SAg_CD69: BioMAP Diversity Plus: SAg Assay for CD69 Biomarker Activity (AID 2283089); details: primary human HUVEC with PBMC; actives raise or lower the signal;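 further: cell surface CD69 protein quantified by ELISA with fluorescence detection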
Outline: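 Values derive from bidirectional fitting relative to DMSO vehicle. Cells: umbilical vein endothelium plus peripheral blood mononuclear cells, treated 24 h before fluorescent ELISA for CD69.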

E-selectin (Homo sapiens), sequence (P16581 whole entry, looked up): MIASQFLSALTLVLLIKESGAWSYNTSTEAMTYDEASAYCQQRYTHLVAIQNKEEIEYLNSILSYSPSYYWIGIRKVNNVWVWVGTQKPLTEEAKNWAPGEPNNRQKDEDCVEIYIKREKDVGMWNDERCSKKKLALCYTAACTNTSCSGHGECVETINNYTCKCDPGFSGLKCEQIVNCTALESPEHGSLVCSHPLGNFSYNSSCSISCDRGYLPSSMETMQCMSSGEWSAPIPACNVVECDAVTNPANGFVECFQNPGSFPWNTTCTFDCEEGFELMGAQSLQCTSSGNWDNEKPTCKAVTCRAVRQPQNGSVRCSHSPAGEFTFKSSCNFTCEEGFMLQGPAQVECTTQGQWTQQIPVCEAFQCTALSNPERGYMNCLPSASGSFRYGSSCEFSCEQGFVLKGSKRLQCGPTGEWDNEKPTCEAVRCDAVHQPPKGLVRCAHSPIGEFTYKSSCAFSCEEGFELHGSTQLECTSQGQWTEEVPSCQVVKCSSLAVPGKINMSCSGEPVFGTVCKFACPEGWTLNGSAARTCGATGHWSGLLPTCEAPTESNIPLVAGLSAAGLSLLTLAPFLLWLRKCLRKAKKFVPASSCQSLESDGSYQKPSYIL
Tumor necrosis factor (Homo sapiens), sequence (P01375 whole entry, looked up): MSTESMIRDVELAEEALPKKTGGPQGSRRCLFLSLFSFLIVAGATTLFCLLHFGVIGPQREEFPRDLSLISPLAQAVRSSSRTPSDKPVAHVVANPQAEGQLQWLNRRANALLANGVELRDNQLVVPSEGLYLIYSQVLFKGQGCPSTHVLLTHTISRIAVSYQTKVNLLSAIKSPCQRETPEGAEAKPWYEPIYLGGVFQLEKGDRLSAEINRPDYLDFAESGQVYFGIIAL

CNc1cnn(-c2cccc(C(F)(F)F)c2)c(=O)c1Cl
outcome [1]: inactive | outcome [2]: inactive | outcome [3]: inactive | outcome [4]: inactive | outcome [5]: inactive | outcome [6]: inactive | outcome (CD40, CD40 (gene 958) [7]): inactive | outcome [8]: inactive | outcome [9]: inactive | outcome [10]: inactive | outcome [11]: inactive | outcome [12]: inactive | outcome [13]: inactive | outcome [14]: inactive | outcome [15]: inactive | outcome [16]: inactive | outcome [17]: inactive | AC50 (CD38, CD38 (gene 952)): 9.82 µM (active) | AC50 (CD40, CD40 (gene 958) [18]): 11.7 µM (active) | AC50 (CD69, CD69 (gene 969)): 29.1 µM (active)

C=C(C)[C@H]1Cc2c(ccc3c2O[C@@H]2COc4cc(OC)c(OC)cc4[C@@H]2C3=O)O1
outcome [1]: inactive | outcome [2]: inactive | outcome [3]: inactive | outcome [4]: inactive | AC50 [5]: 16.7 µM (active) | outcome [6]: inactive | AC50 (CD40, CD40 (gene 958) [7]): 6.01 µM (active) | AC50 [8]: 20 µM (active) | outcome [9]: inactive | AC50 [10]: 10.9 µM (active) | AC50 [12]: 26.8 µM (active) | AC50 [13]: 0.702 µM (active) | AC50 [14]: 13.4 µM (active) | outcome [16]: inactive | AC50 [17]: 5.99 µM (active) | AC50 (CD38, CD38 (gene 952)): 5.59 µM (active) | AC50 (CD40, CD40 (gene 958) [18]): 7.75 µM (active) | AC50 (CD69, CD69 (gene 969)): 3.97 µM (active)

CCCCSP(=O)(SCCCC)SCCCC
outcome [1]: inactive | outcome [2]: inactive | outcome [3]: inactive | outcome [4]: inactive | outcome [5]: inactive | outcome [6]: inactive | AC50 (CD40, CD40 (gene 958) [7]): 31.8 µM (active) | AC50 [8]: 32.6 µM (active) | AC50 [9]: 27.1 µM (active) | AC50 [10]: 16 µM (active) | outcome [11]: inactive | AC50 [12]: 20 µM (active) | AC50 [13]: 29.7 µM (active) | outcome [14]: inactive | AC50 [16]: 32.5 µM (active) | AC50 [17]: 31.1 µM (active) | AC50 (CD38, CD38 (gene 952)): 20 µM (active) | outcome (CD40, CD40 (gene 958) [18]): inactive | AC50 (CD69, CD69 (gene 969)): 31.5 µM (active)

Source: PubChem BioAssay (EPA / NIEHS)
